Screening data as filed in PubChem BioAssay.
Shiga inhibitor: Shiga toxin inhibition. Vero cells, Shiga toxin protein synthesis inhibition reporter. inhibition, % at 38.7 µM. actives 9.2% (n = 290,000); in the data active means inhibition mostly above about 28%, no sharp cut-off; inactive means mostly below about 43%
Cycloheximide cs: counter-screen hit for Shiga toxin inhibitors, cycloheximide | cell reporter, cycloheximide protein synthesis inhibition counterscreen | max response, % | actives 12% (n = 300,000) | AID 2314; in the data active means max response mostly above about 13%, no sharp cut-off; inactive means mostly below about 14%; further: read at 38.3 µM for the half of the compounds with a filed dose
MARV entry inh: inhibitors of Marburg virus binding or cell entry; AID 540276; Marburg virus pseudotyped entry inhibition, cell reporter; Potency, µM (series often up to 37.8 µM), usual class: inhibitors; actives 1.8% (n = 300,000); calls by dose curve; tested in HEK293 cells
LASV entry inh: blocks Lassa virus binding to or entry into cells; Potency, µM (series often up to 37.9 µM), actives largely listed as inhibitors; actives 1.2% (n = 300,000); Lassa virus pseudotype entry inhibition, cell reporter; calls by dose curve; tested in HEK293 cells; further: nearly all actives have a fitted effect of over 50% in size
Numbers stand for hits; i = inactive; ? = inconclusive; nt = no result given; + = active, no number. In the library only some 12% were active in any assay of this set; here they are far more common.

SMILES	Shiga inhibitor	Cycloheximide cs	MARV entry inh	LASV entry inh
Cc1nc2ccccc2c2nc(NC(=O)Cc3ccccc3)nn12	42	i	i	i
Cc1ccc(/C=N/NC(=O)c2n[nH]c3c2CCCC3)cc1	53.4	32.4	?	?
Cc1cccc(OCC(=O)Nc2ccc(S(=O)(=O)N(Cc3ccccc3)c3ccccc3)cc2)c1	nt	nt	i	i
Cc1cccc(Nc2nc(-c3ccc(F)c(C)c3)cs2)n1	113	49	?	?
CCOC(=O)N1CCN(C(=O)c2cc(COc3ccc(Cl)cc3OC)on2)CC1	i	i	nt	nt
Clc1ccc(Sc2cnc3ccccc3n2)cc1	85.3	38.0	?	i
CC(c1ccco1)N(C(=O)c1ccccc1F)c1ccccn1 (centres undefined)	i	i	i	i
O=C(Nc1ccc(NC(=O)c2ccco2)cc1)c1cnccn1	i	25.2	i	i
O=[N+]([O-])c1cccc(-c2noc(-c3ccco3)n2)c1	63	28	nt	nt
Cc1ccc(N2C(=O)CC(n3nc(C)cc3C)C2=O)cc1 (centres undefined)	i	i	i	i
O=C(Nc1ccc(Cl)cn1)c1cccc(OCc2ccccc2)c1	48	22	i	?
O=C(CCNC(=O)c1ccc(Cl)cc1)Nc1ccccc1N1CCCC1	nt	nt	?	i
CCOc1ccc(NC(=O)N(C)CCc2c(C)nn(C)c2C)cc1	nt	nt	nt	i
CN(C)c1ccc(NC(=O)Cn2c(SCc3ccccc3F)nc3cccnc32)cc1	nt	nt	nt	i
O=C(CSc1nc2ccccc2[nH]1)c1ccc(Cl)s1	86	39	i	i
Nc1ccc(Nc2nc3ccccc3[nH]2)cc1	i	i	?	?
COc1ccc(-c2nnc(-c3cc4ccccc4oc3=O)o2)cc1	i	i	i	i
CC(=O)c1cnc2cc(-c3ccc(C)cc3)nn2c1C	13.4	25.8	i	?
COc1ccc2cc(-c3ccccc3)ncc2c1	85	42	nt	nt
O=C1[C@H]2[C@@H](c3ccc(F)cc3)N3C(=O)N(c4ccc(Br)cc4)C(=O)[C@@]3(Cc3ccccc3)[C@H]2C(=O)N1C1CCCCC1	i	i	nt	nt
C=CCNC(=S)Nc1ccc2nc(C)c(C)nc2c1	i	27	i	i
COc1cccc(NC(=O)CN(C)C(=O)c2ccc(-c3ccc(Cl)cc3)o2)c1	nt	nt	?	i
Cc1occc1C(=O)N/N=C/C(Br)=C/c1ccccc1	86	39	?	i
CN(C)C=C1C(=O)c2ccccc2C1=O	64.8	27.4	i	i
CCOc1ccc(-c2nc(CSCC(=O)N3CCN(C(=O)c4ccco4)CC3)c(C)o2)cc1	93.9	24.9	i	nt
SMILES	Shiga inhibitor	Cycloheximide cs	MARV entry inh	LASV entry inh
CN(C)/C=C1\Cc2ccccc2C1=O	112.9	45.7	?	i
Cc1ccc(S(=O)(=O)N2CCCCC2)cc1C(=O)N1CCCCCC1	nt	nt	i	i
COC(=O)C1CCN(C(c2ccccc2)c2sc3nc(-c4ccco4)nn3c2O)CC1 (centres undefined)	nt	nt	nt	i
CCOc1ccc(NC(=O)CSc2nnc(C3CC3)n2C)cc1	i	i	i	i
Cc1ccc2nc(CNC(=O)C3CCC(=O)N(Cc4ccccc4F)C3)cn2c1 (centres undefined)	i	i	?	i
N#CC1C(C#N)N2CCCN2C1c1ccc(Br)cc1 (centres undefined)	i	i	?	i
CCOC(=O)c1sc(NC(=O)c2cccs2)cc1C	141	32	?	?
Cc1ccc(C(=O)Nc2sc3c(c2C#N)CCCCC3)cc1C	43	24	i	i
COc1ccccc1C(=O)Nc1nnc(S(=O)(=O)N(C)Cc2ccccc2)s1	i	i	nt	nt
O=[N+]([O-])c1cccc(-c2nnc(-c3ccc4c(c3)OCO4)o2)c1	111.0	64.5	i	?
O=C(CCNC(=O)c1ccc(Br)cc1)NNC(=O)c1ccccc1	nt	nt	?	i
COc1ccc(C(=O)Nc2cc(C)c(NC(=O)c3ccccn3)cn2)cc1	48	40	i	i
Cc1cc(NC(=O)Cc2ccccc2)c2ccccc2n1	i	i	nt	nt
COc1cccc(NC(=O)c2cccc(C)c2[N+](=O)[O-])c1	125.4	27.6	?	i
O=C(c1ccccc1)c1ccc(OCCCCN2CCCCC2)cc1	i	i	?	i
Cn1nnc2cc(C(=O)Nc3ccccc3)ccc21	i	16	nt	nt
N#CC1=C(N)NC(SCc2ccc(F)cc2)=C(C#N)C12CCCCC2	i	i	7.9µM	?
CC(=O)NC(=S)Nc1ccc(NC(=O)c2cccnc2Cl)cc1	i	25.2	?	i
CC(=O)OC[C@H]1O[C@H](CCON=C(C)CCC(=O)OC[C@H]2O[C@H](C#Cc3ccccc3)C=C[C@H]2Oc2ccc(C)cc2)C=C[C@H]1OC(C)=O	nt	nt	i	nt
COc1ccc(-c2ccc(F)cc2)cc1C1C2C=CCC(C)C2C(=O)N1Cc1ccccc1 (centres undefined)	i	i	nt	nt
O=C(Nn1cnc2ccccc2c1=O)c1ccc(Br)cc1	89.7	40.8	?	?
OCCNc1nc2ccccc2nc1NCCO	i	i	i	i
